Source: PubChem
A selection: hits, their analogues and other compounds. The true share with any hit is near 3%.
MITF TRPM1 HTS: increases MITF-driven TRPM1 promoter luciferase signal. 300,000 compounds, 0.75% hits. activation, % at 12.5 µM. SK-MEL-5 TRPM1-promoter luciferase, 24 h; % of positive control, neutral wells = 0. AID 588334;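 active means mean activation of at least 80% with every replicate also reaching 80%; inconclusive means mean reaches 80% but some replicate falls short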
PfHsp90 set2: growth inhibition of yeast expressing Plasmodium Hsp90 | S. cerevisiae expressing PfHsp90, BacTiter-Glo ATP, 48 h; yeast lacking PDR1 and PDR3 efflux regulators | inhibition, % at 9.4 µM | 310,000 compounds, 0.32% hits;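 active means every replicate shows inhibition above about 80%, whatever the replicate mean, limit read from the data; inconclusive means mean inhibition reaches the set limit but some replicate falls short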
N-glyco inh: N-linked glycosylation inhibition | reporter increase, % at 12.5 µM | D54 ERlucT glycosylation luciferase reporter, 24 h; percent of 100 nM tunicamycin response | 360,000 compounds, 0.23% hits;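 active means mean luciferase reporter signal, scaled so untreated is 0 and the glycosylation-blocking control 100, at or above a set limit in every replicate; inconclusive means mean reaches the limit but not every replicate does; inactive means mean below the limit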;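 further: luciferase carries N-glycosylation sites so blocking glycosylation raises the light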
Vif imaging: HIV Vif inhibition. HEK293T cells, Vif self-association by quenched fluorescence, imaging, 24 h. inhibition, % at 7.49 µM. 340,000 compounds, 0.35% hits. AID 602346; in the data active means inhibition above about 50%, passing the limit was not always enough; inconclusive means no clear call, values can overlap the other calls; inactive means below about 31%
Wnt bcat act: activators of Wnt/beta-catenin signaling | Wnt/beta-catenin reporter cell assay, activator, plate reader | activation, % at 9.35 µM | 300,000 compounds, 1.2% hits | AID 743398; in the data active means activation above about 30%, passing the limit was not always enough; inconclusive means no clear call, values can overlap the other calls
esBAF inh: SWI/SNF esBAF complex inhibition. mouse ES cells, Bmi1-luciferase knock-in reporter, 24 h; 100% = twice the neutral-well signal. reporter increase, % at 12.5 µM. 350,000 compounds, 2% hits; in the data active means activation above about 40%; inconclusive means no clear call, values can overlap the other calls;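 further: a rise in the Bmi1 reporter signal indicates esBAF inhibition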
Each line names hits and unclear results; the compound was inactive in the other large screens; ! = not active in a repeat.

Cc1[nH]c2ccccc2c1/C=N/Nc1nc2ccccc2[nH]1	Wnt bcat act 98 (no result: MITF TRPM1 HTS, esBAF inh)
CN(C)c1ccc(/C=N/N2CCN(c3ccccn3)CC2)cc1	Wnt bcat act 43 (no result: MITF TRPM1 HTS, esBAF inh)
CNC(=O)c1ccsc1NC(=O)c1sc2ccccc2c1Cl	Wnt bcat act inconclusive, esBAF inh 42.8
Cc1ccc(C)c(SCC(=O)NC(=O)Nc2ccc3c(c2)OCCO3)c1	none (no result: esBAF inh)
COc1ccc(S(=O)(=O)N2CCOCC2)cc1NC(=O)c1ccc(Cl)cc1	none
O=C(NCc1ccc(F)cc1)c1cc(S(=O)(=O)N2CCCCC2)ccc1Cl	none
C[C@@H]1CCCCO[C@@H](CN(C)C(=O)Nc2ccc3c(c2)OCO3)[C@@H](C)CN([C@H](C)CO)C(=O)c2cc(NC(=O)Nc3ccc(F)cc3)ccc2O1	none (no result: MITF TRPM1 HTS, PfHsp90 set2, N-glyco inh, Vif imaging, Wnt bcat act)
CC#CC[N+](C)(C)CCCCCCCCCCCC	none (no result: esBAF inh)
Cc1cc(Cn2nc(-c3ccccc3)cc2C(=O)NCc2cccs2)on1	none
COCCn1c(C)cc(C(=O)CN2C(=O)NC3(CCCCCC3)C2=O)c1C	Wnt bcat act inconclusive, esBAF inh inconclusive
Cc1ccc(NC(=O)c2ccc(Nc3ccccc3F)nc2)cc1	Wnt bcat act 38.2 (no result: esBAF inh)
Cc1cccc(C(=O)Nc2sc(C)c(-c3ccccc3)c2C#N)c1	esBAF inh 48.5 (no result: Vif imaging, Wnt bcat act)
Cc1ccc(C(=O)Nc2ccc(S(=O)(=O)N3CCOCC3)cc2)cc1Br	Wnt bcat act 41.4 (no result: MITF TRPM1 HTS, PfHsp90 set2, esBAF inh)
O=C(Nc1cccc(O)c1)c1ccc(NC(=O)c2cccs2)cc1	MITF TRPM1 HTS 103 (no result: Vif imaging, esBAF inh)
C[C@@H]1CN([C@@H](C)CO)C(=O)c2cc(NC(=O)Nc3ccc4c(c3)OCO4)ccc2O[C@@H](C)CCCCO[C@@H]1CN(C)Cc1ccncc1	none (no result: MITF TRPM1 HTS, PfHsp90 set2, N-glyco inh, Vif imaging, Wnt bcat act)
CSc1ccc(N2C(=O)NC3(CCCCC3)C2=O)cc1	esBAF inh 62 (no result: Vif imaging)
CN1C(=O)NC(NC(=O)c2cccs2)(C(F)(F)F)C1=O (stereo not drawn)	none (no result: MITF TRPM1 HTS, Wnt bcat act)
CCOc1nc(-c2ccc(OC)cc2)ccc1-c1noc(C)n1	none (no result: PfHsp90 set2, Wnt bcat act)
O=C(Nc1ccc2c(c1)CCC2)c1cccs1	Wnt bcat act 55 (no result: esBAF inh)
Cc1ccc(N(C)/N=C/c2ccc(Cl)cc2Cl)nn1	MITF TRPM1 HTS 98.8, esBAF inh 42.3
O=C(OC(C(=O)NC1CCCC1)c1cccnc1)C1=Cc2ccccc2OC1 (stereo not drawn)	none (no result: MITF TRPM1 HTS, PfHsp90 set2, Wnt bcat act)
COc1ccccc1C1C(C#N)=C(N)N(N(C)C)C2=C1C(=O)CC(C)(C)C2 (stereo not drawn)	Wnt bcat act 40.3
CN(C)c1ccc(NC(=O)Nc2cccc(Cl)c2)cc1	esBAF inh 54 (no result: Wnt bcat act)
CCCCSc1nnc(-c2ccccc2N)c(=O)[nH]1	esBAF inh 96.7
C=CCNC(=S)NNc1nc2c(c(=O)[nH]1)C1(CCCC1)Cc1ccccc1-2	Wnt bcat act 51.9 (no result: esBAF inh)
Cc1cc(=O)n2[nH]cc(-c3ccccc3)c2n1	none
CO[C@H]1CN(C)C(=O)c2cc(NC(=O)C3CC3)ccc2OC[C@@H](C)N(Cc2cccnc2)C[C@H]1C	none (no result: MITF TRPM1 HTS, PfHsp90 set2, N-glyco inh, Vif imaging, Wnt bcat act)
COc1ccc(-c2ccc(C(=O)NCc3ccccc3)c3occc23)c(C)c1	Vif imaging inconclusive, esBAF inh 50 (no result: MITF TRPM1 HTS, PfHsp90 set2)
CCCCCCCSc1nnc(-c2ccccc2N)c(=O)[nH]1	none
Clc1ccc(-c2csc(N3CCCCCC3)n2)cc1	none (no result: MITF TRPM1 HTS)
CSc1nnc(NC(=O)c2cc3ccccc3oc2=O)s1	esBAF inh 54 (no result: MITF TRPM1 HTS)
O=C(C(=O)N1CCN(C(=O)C2CCC2)CC1)c1cccc(C(F)(F)F)c1	none (no result: MITF TRPM1 HTS, PfHsp90 set2, N-glyco inh, Vif imaging, esBAF inh)
O=C(Nc1nnc(Cc2ccccc2)s1)c1ccccc1	esBAF inh 70.2 (no result: MITF TRPM1 HTS)
CC(CCc1ccccc1)NC(=O)c1ccc(NC(=O)c2ccccc2)cc1 (stereo not drawn)	N-glyco inh 26
CCCn1c(SCC(=O)NCc2cccs2)nc2c1c(=O)n(C)c(=O)n2C	none (no result: Vif imaging)
COC(=O)[C@]12CCCCC=C1N(Cc1cccc3ccccc13)C(=O)[C@H](CC(=O)NCCCCc1ccccc1)C2	none (no result: MITF TRPM1 HTS, PfHsp90 set2, N-glyco inh, Vif imaging, esBAF inh)
COc1ccc(CCNC2CC(=O)N(CCc3ccc(OC)c(OC)c3)C2=O)cc1 (stereo not drawn)	none (no result: Wnt bcat act)
O=C(CSC(=S)N1CCSCC1)c1ccc(Cl)cc1	MITF TRPM1 HTS 82 (no result: esBAF inh)
C/C(=C\C(=O)O)CC(=O)O	none (no result: Wnt bcat act, esBAF inh)
O=C(Nc1cc(Cl)ccc1O)c1cc(-c2ccco2)on1	esBAF inh 67
OCCNc1nc2ccccc2nc1NCCO	none (no result: MITF TRPM1 HTS)
Cc1ccc(Oc2cc(-n3nc(C)cc3C)ncn2)cc1	esBAF inh 48 (no result: Wnt bcat act)
Cc1csc(SCC(=O)N(C)CC(=O)Nc2ccccc2Cl)n1	none
Cn1c(=O)c2c(nc(NCCNC(=O)c3ccco3)n2Cc2ccc(Cl)cc2Cl)n(C)c1=O	none (no result: Vif imaging, Wnt bcat act)
O=C(NCC[C@H]1CC[C@@H](NS(=O)(=O)c2cccc(F)c2)[C@@H](CO)O1)C1CCOCC1	none (no result: MITF TRPM1 HTS, PfHsp90 set2, N-glyco inh, Vif imaging, Wnt bcat act)
CCOc1ccc(NC(=O)Nc2ccc(Br)cn2)cc1	MITF TRPM1 HTS inconclusive (no result: Wnt bcat act, esBAF inh)
C[C@H](CO)N1C[C@H](C)[C@@H](CN(C)C(=O)Nc2ccc(F)cc2)OCCCC[C@H](C)Oc2ccc(NC(=O)Nc3ccc4c(c3)OCO4)cc2C1=O	esBAF inh 50.5 (no result: MITF TRPM1 HTS, PfHsp90 set2, N-glyco inh, Vif imaging, Wnt bcat act)
COCc1nc(-c2ccc(-c3ccc(C)cc3)nc2OC)no1	Wnt bcat act 38.8, esBAF inh 42.7 (no result: MITF TRPM1 HTS, PfHsp90 set2)
COc1ccc(C2=NN(CN3C(=O)C(=O)c4ccccc43)C(c3ccc(OC)cc3)C2)cc1 (stereo not drawn)	Wnt bcat act 54.0 (no result: esBAF inh)
CN(Cc1ccccc1)C(=O)CCNS(=O)(=O)c1ccc2c(c1)oc(=O)n2C	none
CN(C(=O)COc1cc(C(F)(F)F)nn1C)c1ccccc1	none (no result: esBAF inh)
NC(=S)NN=C(c1ccc(Br)cc1)C1CC1	none
CCC(=O)Nc1ccc2oc(-c3cccnc3)nc2c1	MITF TRPM1 HTS inconclusive (no result: esBAF inh)
CN(c1ccccc1)c1ccc(/C=N/N2CCOCC2)cc1	MITF TRPM1 HTS 144 (no result: Wnt bcat act)
CC(C)NC(=O)Nc1ccc2c(c1)C(=O)N(C)[C@H]1CC[C@H](CC(=O)NCC3CCCCC3)O[C@H]1CO2	none (no result: MITF TRPM1 HTS, PfHsp90 set2, N-glyco inh, Vif imaging, Wnt bcat act)
Cc1ccc(NC(=O)Nc2ccc(F)cc2)nc1	MITF TRPM1 HTS 82.3 (no result: Wnt bcat act, esBAF inh)
O=c1c2ccccc2nc2n1CCC2	none (no result: esBAF inh)
O=C(Nc1ccc2c(c1)OCO2)C1CCCN1C(=O)OCc1ccccc1 (stereo not drawn)	none (no result: MITF TRPM1 HTS)
Clc1ccc(-c2csc(Nc3ccccc3)[n+]2Cc2ccco2)c(Cl)c1	MITF TRPM1 HTS 89, Wnt bcat act 43 (no result: esBAF inh)
C=CCOc1c(CNc2cccc(C(=O)O)c2)cccc1OC	esBAF inh 51.8 (no result: Vif imaging, Wnt bcat act)
CCO[C@H]1OC(C(=O)N2CCN(C)CC2)=C[C@@H](c2ccc(C(F)(F)F)cc2)[C@@H]1CCCO	none
NC(=S)N(c1ccccc1)c1ccccc1	none
COc1ccc(-c2csc(Nc3ccccc3)n2)cc1	none (no result: PfHsp90 set2, esBAF inh)
C[C@@]12C(=O)Nc3cc(Cl)ccc3C(=O)N1[C@H]1c3cc(Cl)ccc3OC[C@@H]1[C@@H]2c1ccccc1	none
CC(C)(C)C(=O)/C=C/c1ccc(Oc2ccccc2)cc1	Wnt bcat act 33
O=C(CN1CCCCC1)Nc1nc(-c2ccccc2)cs1	esBAF inh 55
